Data reported in PubChem BioAssay AID624300 (Southern Research Specialized Biocontainment Screening …, 2012).
The whole screen tested about 2,400 compounds, of which about 360 (15%) were called active.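 How the source made its calls: active means viability falls under 70% at one or more tested concentrations, taken as toxicity; inactive means viability stays over 70% at every dose.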 A selection follows. Entries with a potency or affinity are not part of this list.

Test: viability loss in HeLa cells – cytotoxicity control for MgcRacGAP inhibitor project, dose response (AID 624300);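 further: 100% = median of untreated control wells on the same plate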
Details: CellTiter-Glo luminescence, 24 h; series mostly up to 100 µM; viability: at the top concentration
With `O=C(CCCCCNC(=O)c1ccccc1)N/N=C/c1ccc(O)cc1O` the “viability” value was 94.8% (inactive). In the case of `O=S(=O)(O)c1cc(Cl)cc(N=Nc2ccc(O)cc2O)c1O`, the “viability” value is reported as 99.5% (inactive). With `CCc1cc(-c2n[nH]c(CCC(=O)O)c2-c2nc3ccccc3n2C)c(O)cc1O` the “viability” value was 102% (inactive). With `COc1ccc2c(c1)Sc1ccccc1N2` the “viability” value was 99.8% (inactive). For `Cn1cnc2cc(NCc3ccccc3O)ccc21`, the “viability” value was 99.7% (inactive). For `CCN(CC)c1ccc(N=Cc2ccccc2[N+](=O)[O-])cc1`, the “viability” value was 89.2% (inactive). With `CC(=O)OCCNc1cc(N2CCN(C)CC2)c2noc3c2c1C(=O)c1ccccc1-3` the “viability” value was 89.7% (inactive). In the case of `CCOc1cc(/C=N\n2nnnc2N)ccc1O`, the “viability” value is reported as 101% (inactive). For `CCOc1cc(/C=N/NC(=O)CCn2nc(C)cc2C)ccc1O`, the “viability” value was 110% (inactive). For `CCN(CC)c1ccc(NC(=O)COC(=O)Cc2ccsc2)cc1`, the “viability” value was 101% (inactive). With `Nc1c(/C=C2/C=CC(=O)C(O)=C2)c(=O)nc2sc(CC(=O)N3CCCC3)nn12` the “viability” value was 101% (inactive). With `CC(=O)Nc1ccc(OC(=O)Cc2ccc(Cl)cc2)cc1` the “viability” value was 101% (inactive). In the case of `OCCCNC(=S)Nc1ccc(Nc2ccccc2)cc1`, the “viability” value is reported as 99.7% (inactive). With `COc1cc(OC)c(OC)cc1CN1CCN(C(=O)c2cccc3ccccc23)CC1` the “viability” value was 81.6% (inactive). In the case of `O=c1cc(-c2ccc(O)c(O)c2)oc2cc(O)c(C3OC(CO)C(O)C(O)C3O)c(O)c12` (configuration not stated), the “viability” value is reported as 103% (inactive). With `Oc1ccc(N2CCN(C(=S)NCCc3ccccc3)CC2)cc1` the “viability” value was 119% (inactive). For `CC1(C)CNc2cc(N)ccc2S1`, the “viability” value was 106% (inactive). For `Nc1n[nH]c(=S)n1/N=C1/C(=O)Nc2ccccc21`, the “viability” value was 102% (inactive). For `CC(C)N1CCN(C(=O)c2cccc(Cl)c2)CC1`, the “viability” value was 102% (inactive). With `Fc1ccc(CNCc2ccccc2Cl)cc1` the “viability” value was 96.2% (inactive). In the case of `CCN1CCN(CCCOc2ccc(Cl)cc2Br)CC1`, the “viability” value is reported as 99.2% (inactive). In the case of `C=CCc1cc(Cl)ccc1OCCN(C)C`, the “viability” value is reported as 97.9% (inactive). With `Oc1ccc2ccc(Cl)cc2c1` the “viability” value was 105% (inactive). For `CCn1nc(C)c(Br)c1C(=O)Sc1ccccc1Cl`, the “viability” value was 86.9% (inactive). In the case of `Cc1c(NC(=O)CNCc2ccc3c(c2)OCO3)c(=O)n(-c2ccccc2)n1C`, the “viability” value is reported as 99.1% (inactive). With `Nc1ccc(N=Nc2ccc(N)cc2)cc1` the “viability” value was 103% (inactive). With `COc1cccc(OC)c1NC(=O)CN1CCN(C)CC1` the “viability” value was 100% (inactive). In the case of `COc1ccc(/C=N/NC(=O)c2cnccn2)cc1O`, the “viability” value is reported as 98.4% (inactive). With `O=C(CNCc1ccco1)Nc1cccc(S(=O)(=O)N2CCCCC2)c1` the “viability” value was 103% (inactive). With `Cc1cn([C@H]2C[C@H](O)[C@@H](CNCC3=Cc4cc(O)ccc4OC3)O2)c(=O)[nH]c1=O` the “viability” value was 103% (inactive). With `CCN(c1ccccc1)S(=O)(=O)c1ccc(Cl)c(NC(=O)CN(C)C2CCN(C)CC2)c1` the “viability” value was 95.9% (inactive). With `CN1CCC(N(C)CC(=O)Nc2ccc3c(c2)OC(F)(F)O3)CC1` the “viability” value was 101% (inactive). For `COc1cc(/C=C/C(=O)OCC(=O)N2CCN(C(=O)c3ccco3)CC2)ccc1O`, the “viability” value was 102% (inactive). For `CCn1c(=O)c2c3c(sc2n2c(=S)[nH]nc12)CCC3`, the “viability” value was 84.2% (inactive). For `CC1(C)OC(C)(C)/C(=C/Nc2ccc(O)cc2)C1=O`, the “viability” value was 99.8% (inactive). In the case of `O=C(Nc1ccc(O)cc1)c1ccccc1OCc1ccccc1`, the “viability” value is reported as 101% (inactive). In the case of `COc1cc(C(=O)N/N=C(\C)c2ccc(NC(=O)Cc3ccccc3)cc2)ccc1O`, the “viability” value is reported as 103% (inactive). In the case of `c1cc(CN2CCN(C3CCCCCC3)CC2)ccn1`, the “viability” value is reported as 101% (inactive). For `O=C1CC(Nc2ccc(N3CCOCC3)cc2)C(=O)N1Cc1ccccc1` (configuration not stated), the “viability” value was 106% (inactive). In the case of `CSc1ccccc1NC(=O)CNCCCN1CCOCC1`, the “viability” value is reported as 99.5% (inactive). For `COc1cc(CC(=O)OCC(=O)Nc2ccc(N(C)C)cc2)cc(OC)c1OC`, the “viability” value was 103% (inactive). For `Cc1cc(-c2n[nH]c(=S)n2/N=C/c2cccs2)n[nH]1`, the “viability” value was 89.2% (inactive). For `CCCCNCC#CCOc1cc(C)ccc1C(C)C`, the “viability” value was 87.9% (inactive). For `C=CCNCC(O)COc1ccc(C(C)=O)cc1OC` (configuration not stated), the “viability” value was 98.9% (inactive). With `O=C(CNCc1ccco1)Nc1ccc(N2CCCCCC2)cc1` the “viability” value was 83.5% (inactive). In the case of `CC1CN(CCCCOc2ccc(Cl)c3ccccc23)CC(C)O1` (configuration not stated), the “viability” value is reported as 83.8% (inactive). In the case of `Cc1ccccc1OCCN1CCCC1`, the “viability” value is reported as 101% (inactive). For `COc1cc(C2NC(=O)C(C#N)=C(S)N2c2ccc(C)cc2)ccc1OC(C)C` (configuration not stated), the “viability” value was 99.7% (inactive). For `Nc1ccc2ccc(O)cc2c1`, the “viability” value was 96.5% (inactive). With `CCOc1cc(/C=C(\C#N)C(=O)NCc2cccnc2)ccc1O` the “viability” value was 94.7% (inactive). In the case of `CCOc1cc(/C=C(\C#N)C(=O)NCC2CCCO2)ccc1O` (configuration not stated), the “viability” value is reported as 96.2% (inactive). For `O=C(CCC1CCCC1)N1CCN(C2CCCC2)CC1`, the “viability” value was 90.8% (inactive). With `CC(C)(C)c1cc(C(=O)N/N=C/c2ccc(O)cc2)n(-c2ccccc2)n1` the “viability” value was 105% (inactive). With `Cc1cccc2sc(NNC(=O)c3cc(=O)c4ccccc4o3)nc12` the “viability” value was 80.6% (inactive). With `COc1ccc(NC(=S)NCC2CCN(c3ccc(OC)cc3)C2)cc1` (configuration not stated) the “viability” value was 110% (inactive). In the case of `C=CCc1cc(Cl)ccc1OCCn1ccnc1`, the “viability” value is reported as 101% (inactive). With `CCOc1cc(/C=N/NC(=O)CN2CCCCC2)ccc1O` the “viability” value was 98.7% (inactive). In the case of `O=C1CSC(=Nc2ccc(O)cc2)N1c1ccc(O)cc1`, the “viability” value is reported as 112% (inactive). With `COc1ccc(NC2CCCN(C(=O)c3cc(C)nc4cc(F)ccc34)C2)cc1` (configuration not stated) the “viability” value was 102% (inactive). For `O=C(N/N=C/c1ccc(O)cc1)c1cc[n+](Cc2ccccc2)cc1`, the “viability” value was 102% (inactive). With `O=C(N/N=C/c1ccc(N2CCOCC2)s1)c1ccc(O)cc1` the “viability” value was 101% (inactive). With `CN(C)c1ccc(N=c2sc3ccccc3n2C)cc1` the “viability” value was 87.8% (inactive). In the case of `Cc1c(N=Nc2ccc(N(C)C)cc2)c(=O)n(-c2ccccc2)n1C`, the “viability” value is reported as 103% (inactive). In the case of `CCc1nnc(NC(=O)CSCc2cc(=O)n3ccsc3n2)s1`, the “viability” value is reported as 97.5% (inactive). For `COc1ccc([C@H]2CN(c3ccc(OC)cc3)C(=O)[C@@H]2CC(=O)Nc2ccccc2)cc1`, the “viability” value was 92.8% (inactive). With `COc1cc(/C=N/NC(=O)C2(O)c3ccccc3-c3ccccc32)ccc1O` the “viability” value was 105% (inactive). In the case of `O=C1C=CC(=O)N1c1ccc(Nc2ccccc2)cc1`, the “viability” value is reported as 101% (inactive). For `O=C(O)C1CCN(Cc2cnn(-c3ccccc3)c2-n2cccc2)CC1`, the “viability” value was 104% (inactive). For `COc1cc(/C=N/NC(=O)c2ccc3c(c2)OCO3)ccc1O`, the “viability” value was 94.8% (inactive). In the case of `COc1ccc(CCNCCN2CCOCC2)cc1`, the “viability” value is reported as 106% (inactive). For `Oc1ccc(/C=N/NC(=S)Nc2cccnc2)c(O)c1`, the “viability” value was 98.1% (inactive). In the case of `CN=c1scc(C)n1/N=C/c1ccc(O)cc1O`, the “viability” value is reported as 83.2% (inactive). In the case of `CN=c1scc(-c2ccc(F)cc2)n1/N=C/c1ccc(O)c(O)c1`, the “viability” value is reported as 90.5% (inactive). For `CN=c1scc(-c2ccco2)n1/N=C/c1ccc(O)c(O)c1`, the “viability” value was 97.5% (inactive). In the case of `COC(=O)c1[nH]c2ccccc2c1NC(=O)Oc1ccccc1`, the “viability” value is reported as 88.4% (inactive). For `Nc1ccc(N2CCOCC2)c(Cl)c1`, the “viability” value was 102% (inactive). In the case of `CC(=Nc1ccc(O)cc1)c1sc2ccccc2c1O`, the “viability” value is reported as 112% (inactive).
